Measurements reported in PubChem BioAssay AID1794844 (National Center for Advancing Translational Sciences (NCATS), 2023).
Out of some 2,800 compounds screened, fewer than 10 were called active. Inconclusive results (about 7%) are left out. Calls come from the whole dose curve; as a rule, active = well fitted inhibition curve with a large enough effect; inconclusive = small, poorly fitted or top-dose-only effect; inactive = no such curve, though single readings can be large or run the other way. The list is a sample of the results.

Molecular target: Metallo-beta-lactamase type 2 (Klebsiella pneumoniae) (UniProt C7C422)
Sequence (C7C422 whole entry, looked up): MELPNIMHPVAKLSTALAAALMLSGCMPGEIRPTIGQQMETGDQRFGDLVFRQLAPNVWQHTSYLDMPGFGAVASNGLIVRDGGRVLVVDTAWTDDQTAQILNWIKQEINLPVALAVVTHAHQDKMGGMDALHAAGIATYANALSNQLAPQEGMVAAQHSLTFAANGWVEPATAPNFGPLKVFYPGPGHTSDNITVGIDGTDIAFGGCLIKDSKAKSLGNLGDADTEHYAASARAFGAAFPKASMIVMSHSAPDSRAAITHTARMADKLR
Assay: qHTS to identify inhibitors of the New Delhi Metallo-beta-lactamase (NDM): Nitrocefin screen against the machine-based learning selections. Note: % of control where 0% means no effect.
Conditions: NDM-1 enzyme, nitrocefin hydrolysis, absorbance 485 nm; series mostly up to 38.4 µM; activity, negative = inhibition: at the top concentration
From the text: Assay Submitter (PI): James Inglese Ph.D., Patricia Dranchak Ph.D., Mahesh Aitha Ph.D. Assay Development and Screening Technology Laboratory (ADST) National Center for Advancing Translational Sciences (NCATS), Rockville, MD National Institute of Health (NIH), Bethesda, Maryland The metallo-beta-lactamases (MBL) are a main antibiotic resistance mechanism evolved by bacteria. There is an urgent clinical need for MBL inhibitors to mitigate this growing threat. To support a machine-based learning study, qHTS has been used to experimentally test inhibitors identified by prediction tools.
PROTOCOL TABLE (as described by Inglese et al., 2007) SEQUENCE No. (e.g., 1, 2, 3, etc.); […] (e.g., enzyme, Incubation, Reagent, etc.); VALUE; DESCRIPTION Primary Screen 1; NDM-1; 4 uL of 3 nM enzyme [2 nM final] in 50 mM HEPES (pH 7.0), 1 uM […], 0.01% Tween20; Use BioRaptr to dispense into two sets of Aurora black, clear bottom high base 1536-well plates 2; Compounds; 23 nL; Use Pin Tool (Wako) to transfer DMSO control and library compounds in DMSO 3; Incubate; >30 min 4a; Reagent; 2 uL of 50 uM nitrocefin [16.7 uM final] to one set of assay plates 4b; Reagent; 2 uL of 150 uM meropenem [50 uM final] to second set of assay plates 5a; Incubate; 15 min 5b; Incubate; 30 min 6a; Detector; Absorbance at 485 nm (bandwidth = 5 nm, 25 flashes/well) on Tecan Infinity 6b; Detector; Absorbance at 300 nm (bandwidth = 5 nm, 25 flashes/well) on Tecan Infinity NOTES (numbers refer to sequence above) 1; Column 1 of each plate received assay buffer without enzyme and columns 2-48 received enzyme for a final assay concentration of 2 nM. 2; Control plate contained DMSO in columns 1, 2, 3, and 4. 3; Compound interaction with enzyme. 4; Nitrocefin and meropenem substrates were prepared in the same assay buffer as step 1 for a final assay concentration of 16.7 uM and 50 uM, respectively, and added to all wells across respective sets of assay plates. 5; Default reader settings were applied for absorbance read at 485 nm (nitrocefin) or 300 nm (meropenem), bandwidth = 5 nm, 25 flashes/well. References: Inglese J, Shamu CE, Guy RK. 2007. Reporting data from high-throughput screening of small-molecule libraries. Nat Chem Biol. doi:10.1038/nchembio0807-438 Yasgar A, Shinn P, Jadhav A, Auld D, Michael S, Zheng W, Austin CP, Inglese J, Simeonov A. 2008. Compound Management for Quantitative High-Throughput Screening. J Lab Autom 13:79 - 89. doi:10.1016/j.jala.2007.12.004

activity, negative = inhibition, inactive:
COc1ccccc1CCC(=O)NCc1nnc2ccc(-c3ccc(C)cc3)nn12 0.342%, O=C(NCc1ccc2c(c1)OCO2)C1CCN(c2cn[nH]c(=O)c2)C1 (stereo not drawn) -0.395%, O=C(O)CCCC(=O)N1CCN2C(=O)c3cc(-c4ccco4)ccc3NC(=O)[C@@H]2C1 -1.67% [at 57.5 µM], O=C(c1ccc(N2CC3CC(C2)[C@H]2CCCC(=O)N2C3)nc1)N1CCN(c2cccc(Cl)c2)CC1 (stereo partly drawn) 4.67%, Cc1ccc(C2(O)CCN(C(=O)c3cnn4cc(CCO)cnc34)CC2)nc1 -0.405%, O=C(C[C@@H]1CCNC[C@@H]1Cc1cc(CC2CCCCC2)on1)NC1CC1 -5.16% [at 57.5 µM], O=C(Nc1ccccc1)O[C@@H]1CO[C@H]2[C@@H]1OC[C@@H]2NC(=O)c1ccc(C(F)(F)F)cc1 -7.3%, Cc1cnn(Cc2cc(C(=O)N3CCCCCC3c3nnc(-c4ccccc4)o3)no2)c1 (stereo not drawn) -2.52%, COc1ccc(-c2cc(N3CCCN(C(=O)c4cnccn4)CC3)n[nH]2)cc1 5.78%, Cc1cc(C(=O)N[C@@H]2CCC[C@@H](C(=O)N3CCN(C)CC3)CC(=O)N(C)C2)no1 1.92% [at 57.5 µM], CCC(C)NC(=O)CC1Sc2ncccc2N(C)C1=O (stereo not drawn) -4.27%, CC[C@H]1CN(C(=O)Nc2cccc(C(F)(F)F)c2)CC[C@H]1CC(=O)NC1CC1 9.41% [at 57.5 µM], CC(C)NC(=O)C[C@@H]1C[C@H]2O[C@H](CNCc3ccccc3Cl)[C@@H](O)[C@H]2O1 -0.815% [at 57.5 µM], COc1nc2c(cc1CNC(=O)C1CCOC1)C(=O)N(CCc1ccccn1)C2 (stereo not drawn) -6.59%, Cc1ccc(CN2CC[C@@H]3[C@H]2C(=O)NC[C@H](CCC(=O)N2CC[C@@H](O)C2)N3C)cc1 -10.8% [at 57.5 µM], O=C(O)C[C@@H]1CCN(C(=O)c2ccco2)C[C@@H]1CCN1CCOCC1 -16.5% [at 57.5 µM], CN1C[C@H](C(=O)NCc2ccccc2)C[C@H]1c1cccc(C(F)(F)F)c1 7.22% [at 57.5 µM], CC(C)C[C@@H]1N[C@H](C(=O)NCCOc2ccccc2)Cc2c[nH]c3cccc1c23 -8.13% [at 57.5 µM], CN(C)C1CCN(c2nc(-c3ccncc3)nc3c2CNC3)C1 (stereo not drawn) -18.4%, Cc1oc(C(O)c2cccc(O)c2)nc1C(=O)Nc1ccc2[nH]c(=O)oc2c1 (stereo not drawn) 364% [at 57.5 µM], O=C(c1cc(-c2ccc(O)cc2)n[nH]1)N1CCCC(CCc2ccc(F)cc2)C1 (stereo not drawn) -4.71%, COc1ccc(CC2(CO)CCN(c3nccc(N)n3)CC2)cc1 -0.629%, Cc1ccc2c(C)c(C(=O)N3CC(OCc4ccccc4F)C3)oc2c1 3.3%, COCCNC(=O)c1ccc2c(c1)N(C)C(CC(=O)Nc1ccc(N)nc1)CO2 (stereo not drawn) 0.471%, CCCc1cc(C(=O)N[C@@H]2COCC[C@H]2Oc2ccc(C(=O)O)cc2)n[nH]1 -3.33%, Cc1cccc(C(=O)N2CC[C@@H](NC(=O)c3cnccn3)[C@H](O)C2)n1 -0.486%, O=[S+]([O-])(c1cccnc1)N1CCNc2cnc(Nc3ccc(-n4ccnc4)cc3)nc2C1 -18.7%, O=C(Cn1ccn2nc3c(c2c1=O)CCCC3)NCc1ccc2c(c1)OCO2 -5.33%, COc1ccccc1-n1cc(C(=O)NC[C@@H]2C[C@H](F)CN2)cn1 27.4%, c1csc(CN2Cc3[nH]cnc3C[C@H]2c2nc(-c3ccc4c(c3)OCO4)no2)c1 -5.85% [at 57.5 µM], O=C(Nc1ccccc1)O[C@@H]1CO[C@H]2[C@@H]1OC[C@@H]2NS(=O)(=O)c1cccc2cccnc12 4.41%, OCc1cccc(-c2ccc3ncc(Nc4cccc(F)c4)n3n2)c1 3.24% [at 57.5 µM], O=C(c1ccc2ncccc2c1)N1CCC2(CC1)Nc1ccccc1NC2=O -0.464%, COc1ccc(CC(=O)N2CC(CO)C3(CCNCC3)C2)cc1 (stereo not drawn) -12.8%, Cc1ccc(CN2CC[C@@H](CO)N(C)c3cccnc3C2)s1 -5.46% [at 57.5 µM], CS(=O)(=O)N1CCC(C2CCN(C(=O)Cc3cccc(F)c3)C2)CC1 (stereo not drawn) 1.68%, O=C(NCc1nc(-c2ccncc2)n[nH]1)[C@H]1CCC[C@H](O)C1 -10.4%, N[C@@H]1CCN(Cc2ccccc2OCc2ccc(Cl)cc2)C[C@H]1O 12.1%, COCCOc1ncccc1-c1noc([C@@H]2CCCN2CC(C)(C)C)n1 0.0168% [at 57.5 µM], CC1=C[C@@H](CNC(=O)c2ccc(F)cc2)[C@H](C(C)C)C[C@H]1CC(=O)N1CCN(C)CC1 8.05% [at 57.5 µM], O=C1Cc2c(-c3cccc(O)c3)n[nH]c2CN1CC1CC1 -0.331% [at 76.7 µM], C[C@@H]1CN(C(=O)Cn2ccc(=O)[nH]c2=O)C[C@@]1(O)C1CCC1 3.92%, COc1cccc(NC(=O)O[C@@H]2CC[C@]3(C)C(CC[C@@H](O)[C@H]3CC(=O)N3CCCC3)[C@]2(C)CO)c1 (stereo partly drawn) 1.26%, CCc1noc([C@@H]2CC(F)(F)CN2C(=O)c2ccoc2C)n1 -11%, CC(C)=CC(=O)N1CC[C@H](NC(=O)Nc2ccc(F)cc2F)[C@H]1C(=O)N[C@@H](Cc1cccs1)C(N)=O -2.77%, NCCc1cccc(CN2CCCC(COc3ccccc3F)C2)c1 (stereo not drawn) -4.55%, c1ccc(-c2nnc3ccc(NC4CCC4)nn23)nc1 2.76% [at 76.7 µM], CC(C)(O)C#Cc1ccc(C(=O)N2CCC(O)(c3ccccn3)CC2)cc1 -4.87%
